GIRK2 activ: opens human GIRK2 potassium channels; P48051; HEK293-GIRK2 thallium flux, Thallos fluorescence, MPD; calls only for hits at 25 µM; actives 0.05% (n = 63,000); AID 1259325; call rule not given here
Target sequence (P48051 whole entry, looked up): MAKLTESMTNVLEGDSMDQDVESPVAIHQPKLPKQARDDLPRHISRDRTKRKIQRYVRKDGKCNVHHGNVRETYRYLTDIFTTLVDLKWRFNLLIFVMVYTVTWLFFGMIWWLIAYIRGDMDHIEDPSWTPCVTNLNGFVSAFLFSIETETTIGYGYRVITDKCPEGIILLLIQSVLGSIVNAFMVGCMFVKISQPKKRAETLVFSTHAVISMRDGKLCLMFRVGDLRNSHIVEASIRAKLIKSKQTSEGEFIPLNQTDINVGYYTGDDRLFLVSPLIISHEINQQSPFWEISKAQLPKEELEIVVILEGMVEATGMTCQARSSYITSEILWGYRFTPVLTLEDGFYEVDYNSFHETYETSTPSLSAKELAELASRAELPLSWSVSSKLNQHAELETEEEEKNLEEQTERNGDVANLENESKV
Active calls of the source: *; i = inactive; + = active, no number. This excerpt belongs to a sample that is enriched for hits.

SMILES	GIRK2 activ
CN1CCN(c2ncc(NC(=O)Nc3ccc(Cl)c(C(F)(F)F)c3)cn2)CC1	+
CSc1ccccc1NC(=O)C(=O)NCC1(c2ccccc2)CCOCC1	+
COc1ccc(Cl)cc1NC(=O)N1CC(c2nc(C3CC3)no2)C1	i
Cc1cc(C)n(-c2ccc(=O)n(C(C)C(=O)Nc3cc(C)on3)n2)n1 (stereo not given)	i
Cc1ccc(CNC(=O)C2CCN(c3nc4c(-c5cccc(C)c5)csc4c(=O)[nH]3)CC2)cc1	i
O=C(C[C@@H]1C(C(=O)OCCc2ccc(O)c(O)c2)=CO[C@@H](O[C@@H]2O[C@H](CO)[C@@H](O)[C@H](O)[C@H]2O)/C1=C\CO)OCCc1ccc(O)c(O)c1	i
CC(=O)N1N=C(c2ccccc2NS(C)(=O)=O)CC1c1ccc(O)cc1 (stereo not given)	i
O=C(CN1CCC(c2nnc(-c3ccco3)s2)CC1)Nc1cccc(Cl)c1Cl	i
CCCCC[C@H](O)/C=C/[C@@H]1[C@@H](C/C=C\CCCC(=O)N(C)C)[C@@H](O)C[C@H]1O	i
COc1cc(/C=C2\SC(=S)N(c3cccc(O)c3)C2=O)ccc1O	i
COC(=O)c1c(S(=O)(=O)N2CCN(c3cccc(Cl)c3)CC2)n[nH]c1C	+
CNC(=O)c1cc2c(=O)n3ccccc3nc2n1CCCOC	i
Cc1cc(NC(=O)NCCC2CCCCC2)no1	i
CCOC(=O)c1ccc(NC(=O)Cn2nc3c4cccc(C)c4ncn3c2=O)cc1	i
O=C(NCC(F)(F)F)C1CCN(C(=O)Cn2cccn2)CC1	i
Cc1cc(C)n(-c2ncc(NC(=O)Nc3ccc(Cl)c(C(F)(F)F)c3)cn2)n1	i
O=C(CN1CCN(c2cccc(Cl)c2)C1=O)NCc1cccnc1	i
CCOC(=O)c1c(S(=O)(=O)N2CCN(c3ccc(Cl)cc3)CC2)n[nH]c1C	i
CN(C)CC1COCCN1C(=O)C1(c2cccs2)CCCC1 (stereo not given)	i
CCn1cc(C(=O)NCc2ccco2)c(=O)c2cc(OC)ccc21	i
CSc1ccccc1C(=O)NCC#CCOc1ccc2c(c1)OCO2	i
COc1cccc(-n2nnc(C(=O)NCc3ccc(C(C)C)cc3)c2-c2ccncc2)c1	i
Cc1nc(-c2ccccc2)sc1C(=O)Nc1cnc(N(C)C)nc1	i
CSc1cccc(NC(=O)C(=O)NCC2(c3ccccc3)CCOCC2)c1	i
Cc1cc(C)n(-c2cc(N3CCCC(C(=O)NCc4sc(C)nc4C)C3)ncn2)n1 (stereo not given)	i
SMILES	GIRK2 activ
CCn1cc(/C=c2/sc3n(c2=O)C(c2ccccc2)C(C(=O)Nc2ccccc2C)=C(C)N=3)c(C)n1 (stereo not given)	i
O=C(COc1ccc(F)cc1)Nc1ccccc1NC(=O)c1ccccc1Cl	i
Cc1ccc(Cn2c(=O)c3ccccc3n(Cc3nc(-c4cccs4)no3)c2=O)cc1	i
Cc1ccc(NC(=O)Nc2cnc(N3CCN(C)CC3)nc2)c(Cl)c1	i
Cc1c(C)n2c3c(=O)n(CC(N)=O)c(=O)n(C)c3nc2n1-c1ccccc1F	i
COc1ccc(CC(=O)NCCOc2ccc3c(c2)OCO3)cc1OC	i
CCc1nnc(C2CCN(C(=O)COc3ccccc3)CC2)s1	i
COCCCNC(=O)CSc1nc(-c2ccc(F)cc2)[nH]c1-c1ccc(F)cc1	+
CCOC(=O)C1=C(C)N=c2s/c(=C/c3c(C)nn(C)c3C)c(=O)n2C1c1ccccc1 (stereo not given)	+
COCCCNC(=O)CSc1nc(-c2ccc(OC)c(OC)c2)[nH]c1-c1ccc(F)cc1	i
Cc1ccc2[nH]c3c(=O)n(CCC(=O)Nc4cccc(C(C)C)c4)cnc3c2c1	i
O=C(Nc1ccc(F)cc1)c1nnn(-c2ccccc2Cl)c1-c1ccccn1	i
O=C(Nc1ccc2c(c1)OCCO2)c1nnn(-c2ccccc2Cl)c1-c1ccccn1	+
Cc1cc(NC(=O)NCC(C)C)n(-c2nc3c(c(=O)[nH]2)CCCC3)n1	i
COc1cccc(/C=C2\SC(=S)N(CCCC(=O)Nc3cccnc3)C2=O)c1	i
COc1cc(/C=C2\SC(=S)N(c3ccc(O)cc3)C2=O)ccc1O	i
OC(CN1CCN(c2cccc(Cl)c2)CC1)c1ccc2c(c1)OCO2 (stereo not given)	i
COc1ccc(-c2nc(SCC(=O)NCC3CCCO3)c(-c3ccc(C)cc3)[nH]2)cc1OC (stereo not given)	i
Cc1ccc(Cl)cc1NC(=O)c1c(O)c2ccccc2[nH]c1=O	i
O=c1ccc(-c2ccccc2)nn1CCN1CCN(S(=O)(=O)c2ccccc2C(F)(F)F)CC1	i
COc1ccc(C(=O)COC(=O)c2cc3cccc(OC)c3oc2=O)cc1	i
Cn1c(=O)c2cc(C(=O)NCCCn3ccnc3)n(Cc3ccccc3)c2n(C)c1=O	i
Cn1c(=O)c(C(=O)Nc2ccc(Cl)c(C(F)(F)F)c2)c(O)c2sccc21	i
CN(C)c1ncc(NC(=O)COc2ccc(-n3cccn3)nn2)cn1	i
COC(=O)c1ccc(Cn2nc3ccc(-c4ccc(Cl)cc4)nn3c2=O)o1	i
SMILES	GIRK2 activ
Cc1ccc(C(=O)NC2CCN(C(=O)c3cc(-c4cccs4)[nH]n3)CC2)cc1C	i
COc1ccc(CC(=O)NCCNc2ccc(Nc3cccnc3)nn2)cc1	i
CCOc1ccc(-c2nc(SCC(=O)NCCCOC)c(-c3ccccc3)[nH]2)cc1OC	i
COc1ccc2cc(CNc3ccccc3)c(=O)n(CC(=O)NCCc3ccccc3)c2c1	i
CCOc1ccc(S(=O)(=O)NCC#CCN2CCCC2)cc1	i
Cc1ccccc1-n1nnc(C(=O)N2CCN(S(C)(=O)=O)CC2)c1-c1ccncc1	i
Cc1noc(CNC(=O)c2csc(Nc3ncccn3)n2)n1	i
O=C(CSc1cc(-n2cccn2)ncn1)NCc1ccc(C(F)(F)F)cc1	i
O=C(CSc1ncccc1-c1nc2ccccc2[nH]1)NCC1CCCO1 (stereo not given)	i
O=C(CSc1nc(-c2ccccc2)[nH]c1-c1ccc(F)cc1)NCC1CCCO1 (stereo not given)	+
CCOc1ccccc1N1CCN(S(=O)(=O)c2n[nH]c(C)c2C(=O)OC)CC1	i
CC(=O)Nc1ccc(S(=O)(=O)N2CC(Oc3nc4c(C)cccc4s3)C2)cc1	i
Cc1csc(COc2ccc(C(=O)NCCn3nc(-c4ccco4)ccc3=O)cc2)n1	i
O=S(=O)(NCCN1CCN(c2ccc(Cl)cc2)CC1)c1cc(F)ccc1F	i
O=C(Nc1nc2c(F)cccc2s1)C1CCN(S(=O)(=O)c2ccc(F)cc2)CC1	i
NC(=O)c1ccccc1NC(=O)C1CC(=O)c2ccccc21 (stereo not given)	i
COc1cccc(N2CC(c3nc(C4CC4)no3)CC2=O)c1 (stereo not given)	i
Cc1ccc(C(C)C)c(OCC(O)Cn2c(N3CCCC3)nc3c2c(=O)[nH]c(=O)n3C)c1 (stereo not given)	i
Cc1[nH]ncc1CNC(=O)c1nnn(-c2ccccc2Cl)c1-c1ccccn1	i
Cc1ccccc1C(=O)N1CCN(c2oc(/C=C/c3ccc(Cl)cc3)nc2C#N)CC1	i
O=C(Nc1nccs1)C1CCN(C(=O)c2cc(-c3ccco3)[nH]n2)CC1	i
COCCCNC(=O)CSc1nc(-c2ccccc2)[nH]c1-c1ccc(OC)cc1	i
O=C(Cn1c(=O)oc2ccccc21)N1CC(c2nc(-c3ccc[nH]c3=O)no2)C1	i

Screening data from PubChem.
